# Experimental data: PMC5540273 (PLoS ONE, 2017)
# Columns and labels:
# Conditions in all cases: concentration: 1 μM,replicates: in singlicate; n = 1
# [1] = system: JAK1(JH2domain-pseudokinase)
# [2] = system: JAK2(JH1domain-catalytic)
# [3] = system: JAK3(JH1domain-catalytic)
# JNK1 = system: T1, JNK1
# T1 construct: gene MAPK8
# JNK2 = system: T2, JNK2
# T2 construct: gene MAPK9
# JNK3 = system: T3, JNK3
# T3 construct: gene MAPK10
# KIT-autoinhibited = system: KIT-autoinhibited
# KIT = system: KIT
# LATS1 = system: LATS1
# LATS2 = system: LATS2
# 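Note: KINOMEscan kinase panel screen.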
Compound,%Inh [1],%Inh [2],%Inh [3],%Inh (JNK1),%Inh (JNK2),%Inh (JNK3),%Inh (KIT-autoinhibited),%Inh (KIT),%Inh (LATS1),%Inh (LATS2)
CNC(=O)c1ccccc1Nc1nc(Nc2cccc(CS(C)(=O)=O)c2)ncc1C.O=CO [GSK1520489],97.8%,98.7%,99.9%,99.9%,99.7%,99.9%,62%,97.8%,71%,69%
O=c1[nH]cc(-c2ccc(O)cc2)c2sc(-c3ccncc3)cc12 [GSK1033723],0%,33%,51%,0%,0%,0%,0%,27%,0%,24%
CC(=O)Nc1nc2cnc(Nc3cc(NC(=O)c4cccc(CC(C)(C)C#N)c4)ccc3C)nc2s1,25%,0%,0%,33%,41%,43%,36%,100%,7%,47%
COc1cccc(CNC(=O)NC2CCN(c3ccnc(Nc4cc(OC)c(OC)c(OC)c4)n3)C2)c1 (stereo not shown) [GSK1379765],11%,89%,0%,29%,9%,25%,0%,60%,0%,5%
CS(=O)c1ccc(-c2coc3ccc(-c4n[nH]c(=O)o4)cc23)cc1 (stereo not shown),3%,23%,23%,23%,20%,16%,0%,0%,11%,21%
Cn1ccc2ncnc(Oc3ccc(NC(=O)Nc4cc(C(C)(C)C)on4)c(Cl)c3)c21,0%,8%,6%,12%,48%,7%,30%,100%,20%,25%
CCCC(=O)Nc1n[nH]c2ncccc12 [SB-601436],4%,18%,0%,20%,6%,1%,0%,0%,40%,0%
Cl.Cl.NC[C@H](CC1CCCCC1)NC(=O)c1ccc(-c2ccnc3[nH]ccc23)s1 [GSK1581428],0%,97.2%,99.7%,18%,11%,8%,0%,65%,89%,95.3%
CC(=O)Nc1ccc(-c2cc3ncnc(SCC(=O)O)c3s2)cc1,7%,0%,17%,7%,0%,0%,26%,79%,0%,20%
Cl.c1ccc(Oc2ccc(Nc3ccnc4cc(-c5ccc(CN6CCNCC6)o5)ccc34)cc2)nc1 [GW567142],17%,100%,0%,0%,3%,0%,10%,87%,0%,0%
COc1cccc(OC)c1C(=O)Nc1cccc(-c2nn3ccccc3c2-c2ccnc(Nc3cccc(F)c3)n2)c1 [GSK361065],4%,3%,0%,44%,0%,0%,11%,90.9%,6%,10%
N#Cc1cccc(C(=O)NC2CCN(c3ccnc(Nc4ccc(F)cc4)n3)C2)c1 (stereo not shown) [GSK1379708],0%,16%,0%,26%,34%,17%,0%,9%,0%,0%
Cc1ccn2nc(-c3ccc(F)cc3)c(-c3ccncc3)c2c1.Cl [GW457859],75%,50%,0%,43%,91.4%,93.4%,0%,26%,2%,0%
Cn1ccc2ncnc(Oc3ccc(NC(=O)Nc4cnn(C(C)(C)C)c4)c(Cl)c3)c21,0%,11%,15%,2%,10%,0%,35%,99.8%,100%,2%
COC(=O)c1cccc(NC(=O)NC2CCN(c3ccnc(NCc4ccc(F)cc4)n3)CC2)c1 [GSK1379860],0%,6%,0%,7%,23%,3%,0%,7%,0%,0%
COc1cc2nccc(Nc3ccc(Oc4ccccc4)cc3)c2cc1OC.Cl [GI261656],0%,100%,0%,4%,10%,0%,0%,79%,0%,9%
